From PubChem BioAssay (NCATS)
“And” between values parts separate entries of the source, which are not always exact repeats. Identical values can stand only once. Records with an inconclusive call do not appear. The source made the active and inactive calls. Unless noted, the call rests on the fitted dose curve; in most records, active means well fitted curve in the direction sought with a large enough effect; inconclusive means small, poorly fitted or top-dose-only effect, or another doubt; inactive means no such curve, though single readings can be large; an effect the other way counts as inactive or inconclusive.

How the values were obtained:
[1] = Cell Viability - SK-N-SH (AID 435; calls by dose curve; further: potency means the concentration at half of the fitted maximal effect); details: SK-N-SH neuroblastoma cell viability qHTS
Method in brief: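 qHTS cytotoxicity: CellTiter-Glo ATP luminescence after 40 h compound exposure of human neuroblastoma SK-N-SH cells at 37 °C. AC50 derived by Hill-equation fitting, with DMSO as basal and 100 uM tamoxifen as full inhibition.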

[2] = Cell Viability - N2a (AID 540); details: N2a mouse neuroblastoma cell viability; activity change, negative = cytotoxicity: at 92.2 µM (top of the series);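 further: plate controls were DMSO alone for no effect and tamoxifen control for full effect; nearly all actives have a fitted effect of over 45% in size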
Method in brief: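 Mouse neuroblastoma N2a cells, 1500/well, exposed to compounds 40 h at 37 °C in complete medium. Viability measured as cellular ATP by CellTiter-Glo luminescence; AC50 from Hill fits of concentration-response.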

[3] = Cell Viability - Renal Proximal Tubule (AID 545); details: renal proximal tubule cells viability, primary cells of rat origin; activity change, negative = cytotoxicity: at 91.7 µM (top of the series);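 further: 0% = DMSO only and -100% = 100 µM tamoxifen; nearly all actives have a fitted effect of over 40% in size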
Method in brief: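 Viability taken as intracellular ATP (CellTiter-Glo luminescence) after 40 hr, 37 °C compound treatment of primary proximal tubule cells from rat kidney, 1000 cells/well; Hill-equation fits of qHTS concentration-response data gave AC50.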

[4] = MultiTox-Fluor Cytotoxicity Assay - LYMP1-002 - Dead Cells (AID 960); details: LYMP1-002 lymphoblastoid cells, dead-cell protease fluorescence; series mostly up to 46.1 µM;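 further: cells exposed to compound for 16 h at 37 °C; 0% = DMSO and 100% = tetraoctylammonium bromide; nearly all actives have a fitted effect of over 60% in size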
Method in brief: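 Human lymphoblastoid LYMP1-002 cells, 2500/well, treated 16 h at 37 C; dead-cell protease cleavage of bis-AAF-R110 read by fluorescence (485/520); normalized to DMSO and 15 uM tetraoctylammonium bromide; AC50 from Hill fit.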

[5] = qHTS assay for small molecule disruptors of the mitochondrial membrane potential - 1 hr assay (AID 651754; calls by dose curve; further: nearly all actives have a fitted effect of over 35% in size; further: potency means the concentration at half of the fitted maximal effect); details: series mostly up to 92.2 µM
Method in brief: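 HepG2 cells, attached overnight, were exposed to compound for 1 hr at 37C, then stained 30 min with a potentiometric dye. Ratio of red aggregate (590nm) to green monomer (535nm) fluorescence reports membrane potential; collapse shifts signal toward green.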

[6] = qHTS assay for small molecule agonists of the antioxidant response element (ARE) signaling pathway measured by Nrf2-dependant transcriptional activity (AID 720636; active means well fitted curve in the direction sought with a large enough effect in the repeat runs; an effect the other way counts as inactive or inconclusive;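 further: HepG2 cells with an ARE-driven luciferase reporter; % of control where 0% means no effect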); details: ARE-luc HepG2, Nrf2 luciferase reporter, 16 h; series mostly up to 92.4 µM
Method in brief: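 In HepG2 cells engineered with an Nrf2-responsive luciferase gene, ARE induction was quantified as luminescence after 16 hr compound treatment at 37 C.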

[7] = target: Nuclear receptor subfamily 1 group I member 2 (Rattus norvegicus) (UniProt Q9R1A7); experiment: qHTS assay for small molecule activators of the rat pregnane X receptor (rPXR) signaling pathway (AID 651751; call rule not given here; further: 0% is about no effect); details: rPXR reporter cells, luciferase (One-Glo), 24 h
[8] = Cell Viability - Hek293 (AID 427;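 active means compounds whose dose-response curve shows a full or clear partial loss of cell viability, called from curve shape rather than a numeric limit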;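 further: potency means the concentration at half of the fitted maximal effect; cells exposed to compound for 40 hours at 37 °C before reading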); details: qHTS
Method in brief: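 qHTS, human embryonic kidney (adenovirus-transformed) cells; 40 hr cpd, 37 °C; CellTiter-Glo ATP luminescence. Norm: DMSO = 0, 100 uM tamoxifen = 100% inhibition. Hill-fit AC50.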

[9] = Cell Viability - SH-SY5Y (AID 544); details: SH-SY5Y neuroblastoma cell viability; viability change, negative = cytotoxic: at 92.2 µM (top of the series);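 further: 0% = DMSO alone and -100% = 100 µM tamoxifen; nearly all actives have a fitted effect of over 55% in size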
Method in brief: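 SH-SY5Y human neuroblastoma cells (1500/well) incubated 5 h, then compound-treated 40 h at 37 °C in complete medium. Viability read as intracellular ATP by CellTiter-Glo luminescence after 20 min; AC50 from Hill-equation fits of qHTS concentration-response.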

[10] = Cell Viability - LYMP2-001 (AID 921); details: LYMP2-001 lymphoblastoid cell viability; series mostly up to 92.2 µM; further: nearly all actives have a fitted effect of over 70% in size; further: potency means the concentration at half of the fitted maximal effect
Method in brief: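 Cellular ATP loss read by luciferase luminescence after 24 h compound exposure at 37 C in complete medium. LYMP2-001 lymphoblastoid cells, 2500/well; qHTS concentration-response data fitted with Hill equation for AC50.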

[11] = Cell Viability - LYMP2-005 (AID 967); details: LYMP2-005 lymphoblastoid cell viability; series mostly up to 92.2 µM;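 further: plate controls were DMSO only for no effect and 92 µM tetraoctylammonium bromide control for full effect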
Method in brief: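 LYMP2-005 human lymphoblastoid cells (2500/well) were treated with compounds for 24 h at 37 C. Intracellular ATP was then measured by CellTiter-Glo luminescence after 30 min at room temperature. AC50 values came from Hill-equation fits of qHTS concentration-response data.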

[12] = Cell Viability - LYMP2-009 (AID 968); details: LYMP2-009 lymphoblastoid cell viability; series mostly up to 92.2 µM;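 further: 0% = DMSO alone and the full-kill end = tetraoctylammonium bromide at 92 µM; nearly all actives have a fitted effect of over 55% in size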
[13] = Cell Viability - LYMP2-015 (AID 971); details: LYMP2-015 lymphoblastoid cell viability; series mostly up to 92.2 µM;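 further: 0% = DMSO only and full effect = 92 µM tetraoctylammonium bromide; nearly all actives have a fitted effect of over 55% in size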
Method in brief: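 LYMP2-015 human lymphoblastoid cells (2500/well) in complete medium, compound-treated 24 h at 37 C; viability read as cellular ATP by CellTiter-Glo luminescence after 30 min at room temperature. AC50 from Hill-equation fits of qHTS concentration-response data.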

[14] = Cell Viability - LYMP2-017 (AID 972); details: LYMP2-017 lymphoblastoid cell viability; series mostly up to 92.2 µM; further: nearly all actives have a fitted effect of over 55% in size; further: potency means the concentration at half of the fitted maximal effect; on activity change, negative = cytotoxicity: on the % scale 0 is the no-effect control and ±100 the full control effect
Method in brief: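 LYMP2-017 human lymphoblastoid cells (2500/well) settled 5 hr at 37 C, then exposed to compound 24 hr at 37 C in complete medium. Viability taken as intracellular ATP by CellTiter-Glo luminescence after 30 min at RT; AC50 from Hill fits.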

[15] = Cell Viability - LYMP2-019 (AID 973); details: LYMP2-019 lymphoblastoid cell line viability; series mostly up to 92.2 µM
Method in brief: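 Human lymphoblastoid LYMP2-019 cells (2500/well) preincubated 5 h at 37 C, then treated 24 h at 37 C in complete medium. Viability by CellTiter-Glo ATP luminescence after 30 min at room temperature; AC50 from Hill fits.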

[16] = Cell Viability - LYMP2-010 (AID 981); details: LYMP2-010 lymphoblastoid cell viability, qHTS; series mostly up to 92.2 µM
Method in brief: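 Human lymphoblastoid LYMP2-010 cells (2500/well) treated 24 h at 37 C in complete medium; viability read as intracellular ATP by CellTiter-Glo luminescence. AC50 from Hill fits of concentration-response data; tetraoctylammonium bromide positive control.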

[17] = qHTS assay for small molecule agonists of retinoid X receptor alpha signaling (AID 588544; calls by dose curve); details: HEK293T RXRa-UAS-bla, beta-lactamase reporter, 18 h; 530 nm emission
[18] = target: Retinoic acid receptor RXR-alpha (Homo sapiens) (UniProt P19793); experiment: as above; details: HEK293T RXRa-UAS-bla, beta-lactamase reporter, 18 h; series mostly up to 76.7 µM
[19] = target: Thyroid hormone receptor beta (Homo sapiens) (UniProt P10828); experiment: qHTS assay for small molecule agonists of thyroid hormone receptor beta signaling (AID 588545; calls by dose curve; further: potency means the concentration at half of the fitted maximal effect); details: TR-UAS-bla GripTite HEK 293, beta-lactamase ratio, agonist mode, 18 h; series mostly up to 76.7 µM
Method in brief: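 Beta-lactamase reporter activity under TR response element control is measured in HEK 293 cells after 18 hrs compound exposure. Signal is ratiometric CCF4 fluorescence, 460/530 nm.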

[20] = qHTS assay for small molecule disruptors of the mitochondrial membrane potential - 5 hr assay (AID 651755; calls by dose curve; further: on the % scale 0 is the no-effect control and ±100 the full control effect; nearly all actives have a fitted effect of over 40% in size); details: JC-1-type ratio dye; series mostly up to 92.2 µM
Method in brief: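 HepG2, 2,000 cells/well, overnight attach; cpd or DMSO 5 hr, 37C/5% CO2; Mito-MPS 30 min 37C; fluor 490/535 + 540/590 nm.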

Sequence of Retinoic acid receptor RXR-alpha (Homo sapiens) (P19793 whole entry, looked up): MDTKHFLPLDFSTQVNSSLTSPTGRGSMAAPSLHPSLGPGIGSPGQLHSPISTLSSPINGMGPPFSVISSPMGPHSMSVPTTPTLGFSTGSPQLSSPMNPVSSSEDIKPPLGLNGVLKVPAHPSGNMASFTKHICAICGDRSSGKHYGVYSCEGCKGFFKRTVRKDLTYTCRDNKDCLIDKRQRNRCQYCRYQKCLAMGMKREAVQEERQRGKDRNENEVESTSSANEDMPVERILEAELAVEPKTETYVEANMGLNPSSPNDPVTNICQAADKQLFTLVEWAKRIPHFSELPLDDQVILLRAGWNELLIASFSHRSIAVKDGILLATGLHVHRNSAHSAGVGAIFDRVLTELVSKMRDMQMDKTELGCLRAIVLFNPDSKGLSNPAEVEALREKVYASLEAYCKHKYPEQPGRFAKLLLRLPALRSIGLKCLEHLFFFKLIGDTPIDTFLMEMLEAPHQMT
Sequence of Thyroid hormone receptor beta (Homo sapiens) (P10828 whole entry, looked up): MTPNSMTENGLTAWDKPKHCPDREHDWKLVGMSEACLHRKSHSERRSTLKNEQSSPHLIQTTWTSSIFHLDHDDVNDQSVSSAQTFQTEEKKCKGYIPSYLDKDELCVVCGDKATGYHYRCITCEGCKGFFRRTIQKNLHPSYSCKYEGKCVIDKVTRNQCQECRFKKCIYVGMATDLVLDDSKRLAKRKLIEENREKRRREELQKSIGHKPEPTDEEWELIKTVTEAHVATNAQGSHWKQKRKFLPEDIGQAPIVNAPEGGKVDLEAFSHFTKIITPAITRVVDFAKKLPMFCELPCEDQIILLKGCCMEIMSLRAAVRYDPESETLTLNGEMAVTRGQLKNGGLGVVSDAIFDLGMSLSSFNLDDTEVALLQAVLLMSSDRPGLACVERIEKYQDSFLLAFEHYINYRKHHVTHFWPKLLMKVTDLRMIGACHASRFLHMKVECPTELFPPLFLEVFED
Sequence of Nuclear receptor subfamily 1 group I member 2 (Rattus norvegicus) (Q9R1A7 whole entry, looked up): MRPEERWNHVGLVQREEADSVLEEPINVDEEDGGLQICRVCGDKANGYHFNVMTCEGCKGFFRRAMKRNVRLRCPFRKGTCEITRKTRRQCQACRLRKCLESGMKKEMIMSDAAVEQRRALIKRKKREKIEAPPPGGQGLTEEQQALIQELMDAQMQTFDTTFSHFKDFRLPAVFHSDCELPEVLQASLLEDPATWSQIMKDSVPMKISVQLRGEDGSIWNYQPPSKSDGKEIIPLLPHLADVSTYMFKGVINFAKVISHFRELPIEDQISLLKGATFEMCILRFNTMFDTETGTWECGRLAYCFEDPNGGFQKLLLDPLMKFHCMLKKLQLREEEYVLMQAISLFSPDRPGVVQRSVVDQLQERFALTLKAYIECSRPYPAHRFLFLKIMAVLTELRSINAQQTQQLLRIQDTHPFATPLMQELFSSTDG

Nc1ccc(-c2ccc(N)c(O)c2)cc1O
inactive: Potency [1] > 92 µM | Potency [3] | Potency [4] | Potency [5] | Potency [6] | max response [7] -1.46%
active: activity change, negative = cytotoxicity [2] -122%

O=c1[nH]ncc2ccccc12
10.5%: max response [17]
active: viability change, negative = cytotoxic [9] -82.8%
inactive: Potency [8] > 92 µM | Potency [1] > 92 µM | activity change, negative = cytotoxicity [2] -2.98% | Potency [3] | Potency [10] | Potency [4] | Potency [11] | Potency [12] | Potency [13] | Potency [14] | Potency [15] | Potency [16] | Potency [18] | Potency [19] | Potency [5] | Potency [20] | Potency [6] | max response [7] -3.03%

Oc1ccc(O)c2c(O)cccc12
-16.7%: max response [17]
active: Potency [10] 50.1 µM | Potency [14] 50.1 µM | Potency [5] 23.7 µM
inactive: activity change, negative = cytotoxicity [2] -30.1% | Potency [3] | Potency [4] | Potency [18] | Potency [19] | max response [7] 1.1%

O=C(OCc1ccccc1)c1ccccc1O
-8.01% and -0.712%: max response [17]
inactive: Potency [8] > 92 µM | Potency [1] > 92 µM | activity change, negative = cytotoxicity [2] -11.2% | Potency [9] | Potency [3] | Potency [10] | Potency [11] | Potency [12] | Potency [13] | Potency [14] | Potency [15] | Potency [16] | Potency [18] | Potency [19] | Potency [5] | Potency [20] | Potency [6] | max response [7] -3.94% and -2.55%

CCN(CC)c1ccc2c(C)cc(=O)oc2c1
active: Potency [19] 22.4 µM
inactive: Potency [8] > 92 µM | Potency [1] > 92 µM | activity change, negative = cytotoxicity [2] -15.7% | Potency [9] | Potency [10] | Potency [11] | Potency [12] | Potency [13] | Potency [14] | Potency [15] | Potency [16] | Potency [6]

COc1ccc([N+](=O)[O-])cc1N
-3.38% and -0.384%: max response [17]
inactive: Potency [8] > 92 µM | Potency [1] > 92 µM | Potency [9] | Potency [3] | Potency [10] | Potency [4] | Potency [12] | Potency [13] | Potency [14] | Potency [15] | Potency [16] | Potency [18] | Potency [19] | Potency [5] | Potency [20] | Potency [6]

C[Si](C)(C)Cl
8.09%: max response [17]
inactive: Potency [8] > 92 µM | Potency [1] > 92 µM | activity change, negative = cytotoxicity [2] -6.55% | Potency [3] | Potency [10] | Potency [4] | Potency [11] | Potency [12] | Potency [13] | Potency [14] | Potency [15] | Potency [16] | Potency [18] | Potency [19] | Potency [5] | Potency [20] | Potency [6] | max response [7] 1.16%

CCCC(=O)OC(=O)CCC
16.4% and -19.3%: max response [17]
inactive: Potency [8] > 92 µM | Potency [1] > 92 µM | activity change, negative = cytotoxicity [2] -12.9% | Potency [9] | Potency [3] | Potency [10] | Potency [4] | Potency [12] | Potency [13] | Potency [14] | Potency [15] | Potency [18] | Potency [19] | Potency [5] | Potency [20] | Potency [6] | max response [7] -1.94% and 0.492%
